Measured values reported in PubChem BioAssay.
Calls of active or inactive are those of the source. How the calls were made is not given here.

Target: Pantothenate synthetase (Mycobacterium tuberculosis (strain ATCC 25618 / H37Rv)) (UniProt P9WIL5)
Assay: Recombinant Mtb pantothenate synthetase (PanC) inhibitors, coupled enzyme, confirmatory (AID 375);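 further: 0% = full reaction with vehicle and 100% = no enzyme background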
Details: coupled enzyme assay; at 10 µM, active compounds read high

Sequence of Pantothenate synthetase (Mycobacterium tuberculosis (strain ATCC 25618 / H37Rv)) (P9WIL5 whole entry, looked up): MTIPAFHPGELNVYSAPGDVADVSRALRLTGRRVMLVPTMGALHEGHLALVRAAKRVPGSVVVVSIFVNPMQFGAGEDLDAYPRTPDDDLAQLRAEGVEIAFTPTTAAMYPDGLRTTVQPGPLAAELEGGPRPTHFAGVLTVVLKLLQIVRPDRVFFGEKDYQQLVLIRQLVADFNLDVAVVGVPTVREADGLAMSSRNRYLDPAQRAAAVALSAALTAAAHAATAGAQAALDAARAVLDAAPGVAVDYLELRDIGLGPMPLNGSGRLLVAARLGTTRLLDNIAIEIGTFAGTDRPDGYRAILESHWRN

Row | SMILES | inhibition
1 | CC(C)(C)c1cc(CCC(=O)N2CCNCC2)c(C(C)(C)C)cc1O | 0% (inactive)
2 | COc1ccccc1N1CCN(CCCNC(=O)Nc2ccccc2)CC1 | 10% (inactive)
3 | c1ccc(CSCc2cn3ccsc3n2)cc1 | 0% (inactive)
4 | N#Cc1c(N)nc2c(c1-c1ccncc1)CCCCC2 | 8% (inactive)
5 | O=C(Nc1ccc2oc(=O)ccc2c1)c1cccnc1 | 0% (inactive)
6 | Cc1cc(NC(=O)CSc2nc(C3CC3)nc3sc4c(c23)CCC(C)C4)no1 (stereo not given) | 6% (inactive)
7 | CC1(C)CC(=O)C(C=NCCO)=C(O)C1 | 0% (inactive)
8 | Cn1c2c(c(=O)n(C)c1=O)C(CC(=O)Nc1ccccc1)C(=O)N2 (stereo not given) | 7% (inactive)
9 | O=C1CC(c2ccccc2)NC(=O)N1 (stereo not given) | 0% (inactive)
10 | Cc1occc1-c1nnc(SCC(=O)NCC2CCCO2)n1C (stereo not given) | 7% (inactive)
11 | COc1ccc(N2CCN(C(=O)C(OC(C)=O)c3ccccc3)CC2)cc1 (stereo not given) | 3% (inactive)
12 | Cc1ccc(N2C(=O)c3oc4ccccc4c(=O)c3C2c2cccc(O)c2)nc1 (stereo not given) | 0% (inactive)
13 | CCc1nn(CC(=O)N2CCN(Cc3ccc4c(c3)OCO4)CC2)c(=O)c2cc3occc3n12 | 5% (inactive)
14 | Cc1ccc(N(C(=O)c2ccncc2)C2C=CS(=O)(=O)C2)cc1 (stereo not given) | 5% (inactive)
15 | CCNC(=O)CC1C(=O)N(c2ccccc2)C(=O)N1Cc1ccc(OC)cc1 (stereo not given) | 0% (inactive)
16 | CCCOc1ccccc1C1CC(=O)Nc2cc3c(cc21)OCCO3 (stereo not given) | 2% (inactive)
17 | CCOC(=O)c1ccc(NS(=O)(=O)c2ccc(SC)cc2)cc1 | 0% (inactive)
18 | Cc1cc(C)n(C(C)n2nc(C)cc2C)n1 | 6% (inactive)
19 | C=CCC1(O)C(=O)Nc2ccccc21 (stereo not given) | 0% (inactive)
20 | O=C(CCCN1C(=O)c2ccccc2C1=O)N1CCC(c2ccccc2)C1 (stereo not given) | 4% (inactive)

Row | SMILES | inhibition
21 | Cn1c(=O)[nH]c(=O)c2c1nc(N(CCO)Cc1ccccc1)n2Cc1ccccc1Cl | 4% (inactive)
22 | CCc1oc2ccccc2c1C(=O)c1cc(Br)c(O)c(Br)c1 | 0% (inactive)
23 | CCOC(=O)N1CCC(N2C(=O)c3ccccc3C2Nc2cccnc2)CC1 (stereo not given) | 4% (inactive)
24 | CCOc1ccc(NC(=O)CSc2nnc(Cc3cccn3C)n2-c2ccc(OC)cc2)cc1 | 1% (inactive)
25 | COC(=O)C1=C(N)OC2=C(C(=O)CCC2)C1c1cccs1 (stereo not given) | 0% (inactive)
26 | Cc1cccc(-c2cc3nc(C)cc(NCCCN(C)C)n3n2)c1 | 0% (inactive)
27 | CCc1cccc(NS(=O)(=O)c2c(C)n[nH]c2C)c1 | 0% (inactive)
28 | CCOC(=O)c1sc2nc3c(cc2c1N)COC(C)(C)C3 | 12% (inactive)
29 | Cc1ccc(OC(=O)NC2CCS(=O)(=O)C2)cc1C (stereo not given) | 0% (inactive)
30 | c1n[nH]c(SCCCCSc2ncn[nH]2)n1 | 6% (inactive)
31 | Cc1ccc(-c2nc3cc(NC(=O)C(C)C)ccc3o2)cc1 | 0% (inactive)
32 | Cn1c(=O)[nH]c(=O)c2c1nc(Br)n2Cc1ccccc1F | 0% (inactive)
33 | Cc1ccc(N2CCN(C(=S)c3ccc(N(C)C)cc3)CC2)cc1 | 10% (inactive)
34 | CC1CN(C(=O)CSc2nnc(-c3ccncc3)n2-c2ccccc2)CC(C)O1 (stereo not given) | 1% (inactive)
35 | CCOc1ccc(OCCCCN(C)C)cc1 | 2% (inactive)
36 | Cn1c(CN2CCCCC2)nc2cc(NC(=O)c3ccccc3)ccc21 | 0% (inactive)
37 | CSc1nc(N2CCOCC2)c2c(c1C#N)CCCCC2 | 0% (inactive)
38 | CCOC(=O)c1ccc2nc(C)c3c(c2c1)OC(C)C3 (stereo not given) | 0% (inactive)
39 | CC(C)OC(=O)CSc1nnc(Cc2ccccc2)n1Cc1ccco1 | 8% (inactive)
40 | O=C(/C=C/c1ccccc1)c1ccccc1 | 0% (inactive)
